ALOX12 inh – inhibitors of human 12S-lipoxygenase ALOX12 | P18054 | purified 12hLO, xylenol orange hydroperoxide absorbance | Potency, µM (titrated, usually from 108 µM), for inactives: top-dose activity change, negative = inhibition, actives largely listed as inhibitors | 580,000 compounds, 1.1% hits | AID 1671190; further: on the % scale 0 is the no-effect control and ±100 the full control effect
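Purified human 12hLO (150 nM final) in 25 mM Hepes, 0.01% Triton X-100, pH 7.0 was preincubated 15 min at room temperature with compound. Then 40 uM arachidonic acid was added, 30 min. Hydroperoxide was read by Fe-XO absorbance ratio 573/405 nm.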
ClpP mod – qHTS Assay for Activators of ClpP. ATP-dependent Clp protease proteolytic subunit (Bacillus subtilis (strain 168)), P80244. purified B. subtilis ClpP, FRET peptide cleavage, 20 min. Potency, µM (top dose mostly 57.5 µM), without a hit: at the top dose activity change, negative = active. 340,000 compounds, 1.9% hits. AID 651965, 2013; active means well fitted falling curve with a large enough effect; inconclusive means small, poorly fitted or top-dose-only effect; inactive means no such curve, though single readings can be large or run the other way; further: the source files actives as falling curves though it sought activators and does not explain the sign; nearly all actives have a fitted effect of over 65% in size
Target sequence (P80244 whole entry, looked up): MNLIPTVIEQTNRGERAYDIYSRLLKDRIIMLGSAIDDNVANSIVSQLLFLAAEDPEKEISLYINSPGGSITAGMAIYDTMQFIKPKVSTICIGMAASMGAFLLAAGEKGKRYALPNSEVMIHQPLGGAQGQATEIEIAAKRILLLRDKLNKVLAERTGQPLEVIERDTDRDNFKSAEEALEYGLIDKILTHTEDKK
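Buffer: 100 mM Tris/HCl pH8, 100 mM KCl, 0.05% low protease BSA, 2.5% glycerol, 0.01% Tween-20. ClpP 10 microg/mL final; 20 min RT; delta FRET normalized to ADEP and DMSO controls.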
TDP1 block – inhibitors of human tyrosyl-DNA phosphodiesterase TDP1; recombinant TDP1, AlphaScreen DNA substrate cleavage; Potency, µM (series often up to 130 µM), for inactives: at the top dose activity change, negative = inhibition, most hits filed as inhibitors; 350,000 compounds, 0.28% hits; further: on the % scale 0 is the no-effect control and ±100 the full control effect; nearly all actives have a fitted effect of over 40% in size
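Recombinant E. coli-expressed Tdp1 (1 nM) preincubated with compound 15 min at RT, then 5'-biotin/3'-phosphotyrosine-FITC DNA substrate (15 nM) added for 5 min. AlphaScreen beads (10 ug/ml) added, 10 min RT; tyrosine-FITC cleavage read as signal loss.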
Rango complex inh – prevents formation of the Rango-importin beta complex; Q14974; Rango CFP/YFP FRET sensor + importin beta, 45 min; Potency, µM (top dose mostly 92.2 µM), inactives show top-dose inhibition of complex formation; 340,000 compounds, 0.031% hits; AID 540263; calls by dose curve;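 further: 0% = DMSO wells and 100% = buffer wells lacking importin beta; nearly all actives have a fitted effect of over 15% in size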
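FRET biosensor Rango (snurportin 1 IBB between N-terminal EYFP and C-terminal Cerulean), 50 nM in PBS/1 mM DTT/0.02% Tween-20/0.1% BSA, preincubated 5 min RT with compound; 0.125 microM importin beta added, 45 min RT, CFP/YFP FRET ratio read.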
Rango release inh – inhibitors of RanGTP-induced Rango-importin beta complex dissociation | O95149+P62826 | Biochemical FRET Rango-importin beta, RanGTP-induced dissociation | Potency, µM (doses to about 46.1 µM), for the others: at the top dose activity change, negative = inhibition | 340,000 compounds, 0.071% hits; calls by dose curve; further: % of control where 0% means no effect; nearly all actives have a fitted effect of over 45% in size
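Rango (0.1 uM)–importin beta (0.25 uM) complex; RanGTP-RCC1 trigger; 45 min RT; CFP/YFP FRET read.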
PTAP TSG101 blk – blocks PTAP/TSG101 interaction to inhibit HIV-1 budding; Q99816; 340,000 tested, under 10 active; Potency, µM (doses to about 115 µM), for the others: at the top dose activity change, negative = inhibition, hits mostly inhibitors; Fluorescence polarization, FITC-PTAP peptide / Tsg101 binding; active means well fitted inhibition curve with a large enough effect in the main read-out, with a control signal flat, not every such curve was filed as active; inconclusive means small, poorly fitted or top-dose-only effect, or effect the other way, or a change in a side signal; inactive means no such curve, though single readings can be large or run the other way; further: % of control where 0% means no effect
Target sequence (Q99816 whole entry, looked up): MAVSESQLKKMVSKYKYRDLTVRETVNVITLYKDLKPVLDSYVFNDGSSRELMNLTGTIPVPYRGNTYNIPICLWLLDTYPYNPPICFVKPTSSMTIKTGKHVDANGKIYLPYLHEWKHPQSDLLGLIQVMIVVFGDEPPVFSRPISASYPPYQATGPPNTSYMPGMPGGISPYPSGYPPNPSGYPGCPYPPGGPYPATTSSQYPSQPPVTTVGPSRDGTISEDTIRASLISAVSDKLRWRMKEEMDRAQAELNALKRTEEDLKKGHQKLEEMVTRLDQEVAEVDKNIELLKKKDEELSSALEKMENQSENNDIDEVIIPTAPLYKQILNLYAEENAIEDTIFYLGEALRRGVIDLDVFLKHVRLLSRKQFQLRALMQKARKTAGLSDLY
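Fluorescence anisotropy tracks displacement of a FITC-tagged PTAP peptide (50 nM) from the Tsg101 binding domain (10 uM), following a 20 min room-temperature incubation at pH 7.5.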
An asterisk follows results filed as active; ? = inconclusive; . = no result shown; [ ] = dose if it differs, or a comment. This is a sample that favours compounds with a hit; in the whole collection about 2.4% have one here. Unless noted, the call rests on the fitted dose curve; in most records, active means well fitted curve in the direction sought with a large enough effect; inconclusive means small, poorly fitted or top-dose-only effect, or another doubt; inactive means no such curve, though single readings can be large; an effect the other way counts as inactive or inconclusive. Potency means the concentration at half of the fitted maximal effect.

SMILES	ALOX12 inh	ClpP mod	TDP1 block	Rango complex inh	Rango release inh	PTAP TSG101 blk
O=C1C(=C(c2ccccc2)c2ccccc2)C(Cl)C(Cl)(Cl)c2ccccc21 (stereo unspecified)	10µM*	.	.	.	.	.
O=C(CN1C(=O)S/C(=C\c2ccc(-c3cc(C(=O)O)ccc3Cl)o2)C1=O)Nc1ccc2c(c1)OCO2	?	.	7.9µM*	.	.	.
CCc1ccc(CN2CCC(n3nccc3NC(=O)C3CCCC3)CC2)cc1	0%	28µM*	6%[56.1 µM]	0%	14%	.
O=C(O)/C(=C\c1cccc(F)c1)c1ccc(S(=O)(=O)N2CCCCC2)s1	-25%	170%	-1%	-1%	-9%	-4%
COc1ccc(N2C(=O)c3ccccc3NC2c2ccc(OC)c(COc3ccccc3F)c2)cc1 (stereo unspecified)	.	4%	-5%	.	.	.
CS(=O)(=O)N(C1CC1)C1CCOC2(CCN(C(=O)c3cccc(F)c3)CC2)C1 (stereo unspecified)	10%	.	.	.	.	.
Cn1c(=O)c2c(ncn2CC(=O)OC(C)(C)C)n(C)c1=O	3%	.	.	.	.	.
COC(=O)c1[nH]c2cc(OC)ccc2c1NC(=O)CCN1CCN(c2cccc(C)c2C)CC1	-23%	25µM*	4%	-4%	-14%	-3%
CCOC(=O)C1CCCN(Cc2ccc(OCc3ccccc3)c(OC)c2)C1 (stereo unspecified)	0.56µM*	0%	.	2%	-1%	0%
CCn1c(SCc2cccc(C(F)(F)F)c2)nnc1-c1ccco1	50µM*	-2%	2%	1%	2%	-5%
COc1ccc(C(=O)N2CCC3(CNc4ccccc4[S+](=O)([O-])N3)C2)cc1 (stereo unspecified)	32%	.	.	.	.	.
Cc1ccc(-c2n[nH]c(=S)n2/N=C/c2ccc(C)s2)cc1	16µM*	-1%	4%	1%	3%	-3%
CC(C)NCC1(COc2ccccc2)C[C@@H](O)[C@@H](O)C1 (stereo partly specified)	12%[176 µM]	.	.	.	.	.
COc1cc2c(cc1OC)-c1cc(Nc3ccc(F)cc3)nc(=O)n1CC2	-15%	?	.	0%	9%	-3%
N#Cc1nc(-c2ccccc2)oc1NCc1ccccc1	-15%	.	.	.	.	.
COc1ccc(CN(Cc2ccccc2)C(=O)c2ccccc2O)cc1	.	.	11µM*	.	.	.
COc1ccc(OC)c(NC(=O)c2ccc3c(c2)c(C)c(C)n3Cc2ccc(F)cc2)c1	-10%	22µM*	11%	.	.	.
CC(C)Oc1ccc(/C=N/NC(=O)c2ccc(N(Cc3ccccc3)S(C)(=O)=O)cc2)cc1	10%	-18%	8%	0%	1%	-1%
COc1ccccc1CNC(=O)CS(=O)Cc1nc(-c2cccc(C)c2)oc1C (stereo unspecified)	14%	.	.	.	.	.
CCN(C(=O)Cc1cccc2cccnc12)C1CCS(=O)(=O)C1 (stereo unspecified)	-17%	.	.	.	.	.
COc1ccc2[nH]c(=O)c(COC(=O)c3ccccc3F)cc2c1	-9%	.	.	.	.	.
O=C(NCc1ccco1)c1cc(-c2cccs2)nc2ccccc12	?	25µM*	0%	3%	1%	-4%
COc1cccc(CNC(=O)Cc2n[nH]c(=O)c3ccccc23)c1	30%	.	.	.	.	.
O=C(NC1CCCC1)c1ccc2c(Cl)c3c(nc2c1)CCC3	-16%	.	.	.	.	.
COc1ccc(-c2nnc(NC(=O)CSc3ccccc3)s2)cc1OC	18%	22µM*	8%	-4%	8%	-2%
SMILES	ALOX12 inh	ClpP mod	TDP1 block	Rango complex inh	Rango release inh	PTAP TSG101 blk
Cc1ccc(C2C3CN(C(C)C)CC=C3C(C#N)=C(N)C2(C#N)C#N)cc1 (stereo unspecified)	0%	20µM*	7%	?	?	?
CCCN1CCN(C(=O)c2cc(NC(=O)C3CCC3)cc3nc(C)ccc23)CC1	115%	.	.	.	.	.
CC(=O)COc1ccc2c(C)c(CC(C)C)c(=O)oc2c1	9%	.	.	.	.	.
Cc1ccc(NC(=O)c2ccc(NC(=O)N3CCSc4ncccc43)cc2)c(C)c1	-18%	?	-6%	.	.	.
COc1ccc(OCc2cc(C(=O)NCc3ccncc3C)n[nH]2)c(Cl)c1	102%	.	.	.	.	.
Cc1cccc(S(=O)(=O)Nc2ccc(-c3cn4ccccc4n3)cc2)c1	-7%	28µM*	-4%	-4%	-10%	-1%
Cc1ccc(C2NC(=O)N(CC(=O)Nc3ccc(Br)cc3F)C3=C2C(=O)OC3)cc1 (stereo unspecified)	8.9µM*	.	.	.	.	.
S=C(NCCc1ccccc1)N/N=C/c1c(Cl)cccc1Cl	40µM*	1%	1%	8%	14%	1%
O=C(NN1C(=O)/C(=C/C=C/c2ccco2)SC1=S)c1ccncc1	50µM*	.	.	?	?	-4%
O=C(NC(=S)Nn1cnnc1)c1ccccc1Br	-26%	1%	.	2%	-16%	-4%
C=CCc1cccc(C2Nc3ccccc3C(=O)N2O)c1O (stereo unspecified)	109%	2%	9%	-1%	-3%	-2%
O=[N+]([O-])c1ccc(Cl)cc1CN1CCCCCC1	5µM*	.	.	0%	0%	-4%
CCCOc1ccc(C(=O)Nc2cccc3cccnc23)cc1	-19%	.	.	.	.	.
